± gives the standard deviation.
Tested on: MILI (PIWIL2) piRISC loaded with L1MC piRNA (26 nt)
Experiment: pre-steady-state target cleavage rate (min^-1); guide: L1MC piRNA 5'p-UAACUAAAUACUAUGCAAGCUGUAGG; MIWI and MILI are mouse PIWI proteins and EfPiwi is from a freshwater sponge; tags in brackets are library labels; higher = faster piRNA-guided slicing of the target
Conditions: auxiliary factor: none (no GTSF1)
Summary of the method: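 With or without 500 nM GTSF1 partner protein, 1 nM active affinity-purified piRISC carrying one synthetic guide was mixed with 0.1 nM transcribed, DNA-blocked target RNA library in HEPES–potassium acetate buffer at 33 °C for 0–8 or 0–960 min. Uncleaved targets were sequenced and normalised to depth and to weakly complementary targets, three trials were pooled, and k3 was capped at 0.0001 min^-1. The pre-steady-state cleavage rate came from a burst-and-steady-state fit.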

| Sequence | pre-steady-state target cleavage rate |
| --- | --- |
| UCCUGGAUGUCGAUGGAUUGUAUUUAGUUA | < 0.0001 |
| UCCUGGAUGUCGAACGUAUGUGUUUAGUUA | < 0.0001 |
| UCCUGGAUGUCGAACCAUAGUAUUAAGUAA | < 0.0001 |
| UCCUGGAUGUCGAACGAUAGUAUUUAAGUUA | < 0.0001 |
| UCCUGGAUGUCGAACCAUAGUAUUAGUUA | < 0.0001 |
| UCCUGGAUGUCGAACAAUAGUAUUUAGUUA | < 0.0001 |
| UCCUGGAUGUCGAUGCAUAGUUAAUAGUUA | 0.00272 ± 0.0027 |
